These results are taken from PubChem BioAssay.

Active and inactive are the calls of the source.

Assay [1] is described as follows: optical density shifts of acrAB sulA E. coli – strain DRC41, OD650, 48 h, E. coli filamentation inducer project, primary screen (AID 1152).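 Note: E. coli MC1000 strain DRC41 lacking acrAB efflux pump and sulA.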 The settings on record: higher = more signal, called active from +8 up or from −8 down.
Assay [2] is described as follows: probe aLefty1 binding on compound microarray – biochemical, small-molecule microarray, 635/667 nm fluorescence, primary screen (AID 1153).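 Note: score merges spot fluorescence with signal-to-noise ratio from the scanned slide images.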 The settings on record: higher = more signal.
A short description of assay [3]: plasmodial surface anion channel blockers, osmotic lysis – cell-based, P. falciparum Indochina, OD700, 1 h, primary screen (AID 1154). The settings on record: P. falciparum Indochina infected RBC osmotic lysis, higher = more signal, called active from +8 up or from −8 down.
Assay [4] in a line: plasmodial surface anion channel blockers, osmotic lysis – cell-based, P. falciparum Indochina, OD700, 2 h, primary screen (AID 1155).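 Note: lysis reports solute entry through the parasite surface anion channel PSAC.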 The settings on record: P. falciparum Indochina infected erythrocytes, higher = more signal, called active from +8 up or from −8 down.
Assay [5] is described as follows: changes in parasitized red cell lysis, either direction – P. falciparum Indochina, OD700, 3 h, PSAC antagonist project, primary screen (AID 1156). The settings on record: P. falciparum-infected erythrocytes, osmotic lysis, higher = more signal, called active from +8 up or from −8 down.
Assay [6] in a line: plasmodial surface anion channel blockers, osmotic lysis – cell-based, P. falciparum Indochina, OD700, 18 h, primary screen (AID 1157). The settings on record: P. falciparum Indochina infected erythrocytes, osmotic lysis OD700, 18 h; higher = more signal, called active from +8 up or from −8 down.
Assay [7] is described as follows: S6 kinase pathway phospho-S6 level changes – cell-based, A549, cytoblot, luminescence, serum-stimulated, primary screen (AID 1158).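 Note: serum-stimulated A549 lung adenocarcinoma cells; signal is phosphorylated S6 detected by cytoblot immunostaining with HRP secondary.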 The settings on record: 5 h, higher = more signal.
Assay [8] concerns the target NADPH oxidase 2 (Homo sapiens) (UniProt P04839). The assay is described as follows: compounds shifting NOX2 Amplex Red fluorescence – cell-based, HEK293-NOX2, PMA-stimulated, NOX inhibitor project, primary screen (AID 1159). Note: test concentration not given here. The settings on record: 45 min, higher = more signal, called active from +8 up or from −8 down.
Assay [9] concerns the target NADPH oxidase 4 (Homo sapiens) (UniProt Q9NPH5). The assay is described as follows: compounds shifting NOX4 Amplex Red fluorescence – cell-based, HEK293-NOX4, tetracycline-induced, NOX inhibitor project, primary screen (AID 1160). The settings on record: HEK293-NOX4, Amplex Red H2O2 fluorescence, 45 min; higher = more signal, called active from +8 up or from −8 down.
The target of assay [10] is NADPH oxidase 5 (Homo sapiens) (UniProt Q96PH1). The assay is described as follows: compounds shifting NOX5 Amplex Red fluorescence – cell-based, HEK293-NOX5, NOX inhibitor project, primary screen (AID 1161). The settings on record: HEK293-NOX5, ionomycin, 45 min, higher = more signal.
Chain of NADPH oxidase 5 (Homo sapiens) (Q96PH1 whole entry, looked up): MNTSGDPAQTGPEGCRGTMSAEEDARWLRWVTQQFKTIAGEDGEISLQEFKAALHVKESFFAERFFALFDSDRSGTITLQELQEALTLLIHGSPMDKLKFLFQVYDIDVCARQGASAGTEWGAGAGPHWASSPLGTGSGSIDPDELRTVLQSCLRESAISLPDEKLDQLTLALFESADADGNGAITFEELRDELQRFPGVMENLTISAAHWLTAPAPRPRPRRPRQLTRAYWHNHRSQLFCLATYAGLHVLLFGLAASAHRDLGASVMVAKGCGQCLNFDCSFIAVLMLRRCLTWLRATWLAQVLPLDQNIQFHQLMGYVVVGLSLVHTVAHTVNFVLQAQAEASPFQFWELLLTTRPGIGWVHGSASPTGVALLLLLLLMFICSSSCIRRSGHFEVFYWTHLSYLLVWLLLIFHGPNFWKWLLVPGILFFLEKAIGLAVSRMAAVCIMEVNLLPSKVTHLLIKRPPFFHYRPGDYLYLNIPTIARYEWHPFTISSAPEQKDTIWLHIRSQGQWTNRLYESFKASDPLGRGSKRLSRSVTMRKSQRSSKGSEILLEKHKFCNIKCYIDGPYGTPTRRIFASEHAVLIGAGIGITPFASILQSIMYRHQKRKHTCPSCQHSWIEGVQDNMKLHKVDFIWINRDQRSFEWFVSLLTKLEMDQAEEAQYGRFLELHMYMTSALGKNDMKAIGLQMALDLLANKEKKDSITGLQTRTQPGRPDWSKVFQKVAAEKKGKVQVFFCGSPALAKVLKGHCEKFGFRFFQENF
Assay [11] can be described thus: compound effects on lung adenocarcinoma cell viability – A549, calcein-AM fluorescence, 48 h, basal, profiling panel (AID 1162). Note: test concentration not given here. The settings on record: higher = more signal.
The nature of assay [12]: compound effects on differentiated 3T3-L1 adipocyte viability – cell-based, 3T3-L1 adipocytes, calcein-AM fluorescence, 48 h, basal, profiling panel (AID 1163). Note: test concentration not given here. The settings on record: 3T3-L1 adipocytes viability, higher = more signal.
Assay [13] can be described thus: compound effects on hepatocellular carcinoma cell viability – HepG2, calcein-AM fluorescence, 48 h, basal, profiling panel (AID 1164). Note: test concentration not given here. The settings on record: higher = more signal.
Assay [14] can be described thus: compound effects on multiple myeloma cell viability – MM1S, calcein-AM fluorescence, 48 h, basal, profiling panel (AID 1165).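 Note: viability of MM1S multiple myeloma cells under basal unstimulated conditions; test concentration not given here.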 The settings on record: higher = more signal.
A short description of assay [15]: calcein-AM signal in unstimulated myeloma cells – cell-based, calcein-AM fluorescence, 48 h, PK04 Diversity Set, profiling panel (AID 1166).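 Note: cells grown under basal conditions without added stimulus; test concentration not given here.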 The settings on record: RPMI8226 myeloma viability, higher = more signal.
Assay [16] is described as follows: JC-1 mitochondrial signal, unstimulated HepG2 cells – cell-based, JC-1 fluorescence, 24 h, 100 nL compound, profiling panel (AID 1167). Note: test concentration not given here. The settings on record: HepG2 mitochondrial potential, higher = more signal.
A short description of assay [17]: JC-1 mitochondrial signal, unstimulated adipocytes – cell-based, JC-1 fluorescence, 3T3-L1 adipocytes, 24 h, 100 nL compound, profiling panel (AID 1168). Note: test concentration not given here. The settings on record: JC-1 mitochondrial fluorescence, higher = more signal, called active from +8 up or from −8 down.
A short description of assay [18]: JC-1 mitochondrial signal, unstimulated myeloma cells – cell-based, JC-1 fluorescence, RPMI8226, 24 h, 100 nL compound, profiling panel (AID 1169). Note: test concentration not given here. The settings on record: JC-1 mitochondrial potential fluorescence, higher = more signal.
Assay [19] in a line: JC-1 mitochondrial signal, unstimulated MM1S myeloma – cell-based, JC-1 fluorescence, 24 h, 100 nL compound, profiling panel (AID 1170). Note: test concentration not given here. The settings on record: MM1S mitochondrial potential, higher = more signal.
A short description of assay [20]: resazurin metabolic signal in A549 cells – cell-based, resazurin fluorescence, 24 h, PK04 Diversity Set, profiling panel (AID 1171). Note: test concentration not given here. The settings on record: A549 viability, higher = more signal, called active from +8 up or from −8 down.

Chain of NADPH oxidase 2 (Homo sapiens) (P04839 whole entry, looked up): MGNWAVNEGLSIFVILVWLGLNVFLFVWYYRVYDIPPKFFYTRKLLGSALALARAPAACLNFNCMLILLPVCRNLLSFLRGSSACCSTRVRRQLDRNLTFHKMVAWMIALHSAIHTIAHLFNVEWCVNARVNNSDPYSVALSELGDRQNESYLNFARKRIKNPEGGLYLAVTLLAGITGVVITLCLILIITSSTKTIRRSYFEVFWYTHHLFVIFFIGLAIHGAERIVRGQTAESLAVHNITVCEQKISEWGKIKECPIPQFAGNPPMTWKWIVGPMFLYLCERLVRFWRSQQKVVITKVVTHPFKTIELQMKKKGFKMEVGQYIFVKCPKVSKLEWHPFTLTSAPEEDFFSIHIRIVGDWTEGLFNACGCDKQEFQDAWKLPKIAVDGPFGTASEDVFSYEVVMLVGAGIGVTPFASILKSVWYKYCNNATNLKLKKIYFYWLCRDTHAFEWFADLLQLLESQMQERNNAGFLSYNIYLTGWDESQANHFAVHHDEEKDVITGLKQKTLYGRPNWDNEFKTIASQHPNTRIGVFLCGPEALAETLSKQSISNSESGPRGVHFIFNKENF
Chain of NADPH oxidase 4 (Homo sapiens) (Q9NPH5 whole entry, looked up): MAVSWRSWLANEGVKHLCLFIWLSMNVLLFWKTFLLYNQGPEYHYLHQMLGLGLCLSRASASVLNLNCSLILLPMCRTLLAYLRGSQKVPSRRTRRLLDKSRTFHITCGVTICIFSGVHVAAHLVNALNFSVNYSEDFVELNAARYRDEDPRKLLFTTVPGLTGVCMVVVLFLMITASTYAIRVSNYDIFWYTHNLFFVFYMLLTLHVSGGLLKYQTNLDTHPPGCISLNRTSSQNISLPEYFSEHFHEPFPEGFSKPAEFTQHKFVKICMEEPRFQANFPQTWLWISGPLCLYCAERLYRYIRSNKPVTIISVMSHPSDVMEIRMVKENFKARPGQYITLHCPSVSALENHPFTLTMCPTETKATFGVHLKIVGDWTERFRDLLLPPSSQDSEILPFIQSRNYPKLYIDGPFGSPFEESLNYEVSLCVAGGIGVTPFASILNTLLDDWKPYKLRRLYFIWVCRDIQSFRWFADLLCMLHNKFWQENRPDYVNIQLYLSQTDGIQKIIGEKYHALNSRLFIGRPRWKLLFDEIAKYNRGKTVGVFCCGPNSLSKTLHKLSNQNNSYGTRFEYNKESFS

For the compound `Cc1ccccc1C(O)C1C=CC2C(=O)NC(=O)C2N1Nc1ccccn1` (stereo not given), the z-score in assay [1] is -0.908 (inactive); in assay [3], 0.408 (inactive); in assay [4] it was 0.608 (inactive); in assay [5], -0.0205 (inactive); in assay [6], 0.68 (inactive); in [7], -1.01. In addition, the z-score in assay [8] was -0.444 (inactive); in assay [9] it was -2.62 (inactive); in assay [10] it was -1.27; in [11], -0.251; in [12], -1.09; in assay [13], -0.823. Moreover, the z-score in assay [14] was -0.0706; in [15], -0.729; in [16], -0.831; in assay [17] it was -0.654 (inactive); in [18], 0.551; in assay [19], 0.365. Further, the z-score in [20] was -1.02 (inactive). The compound also registered a composite z-score in assay [2] of -0.229.
On to `COC(=O)[C@@]1(Cc2ccc(F)cc2)[C@H]2c3cc(C(=O)N(C)C)n(CCc4ccc(OC)c(Br)c4)c3C[C@H]2CN1C(=O)c1ccccc1`, for which the z-score is -1.75 (inactive) in assay [1]; 1.89 (inactive) in assay [3]; -1.04 (inactive) in [4]; 0.746 (inactive) in assay [5]; -1.96 (inactive) in [6]; 1.24 in [7]. Further, the z-score in [8] is -3.62 (inactive); in assay [9], -3.99 (inactive); in assay [10] it was -4.26; in assay [11], -2.25; in assay [12], 0.0834; in assay [13], -1.42. For the same compound, the z-score in assay [14] is -3.29; in [15], -4.63; in assay [16] it was -1.68; in [17] it was -0.662 (inactive); in assay [18], -0.812; in assay [19], -2.89. Moreover, in assay [20], the z-score is -2.93 (inactive). Moreover, in [2], the composite z-score amounted to 1.32.
As for `O=C1NC(=O)C2C1C=CC(C(O)c1ccco1)N2Nc1ccc(Cl)cc1Cl` (stereo not given), the z-score in [1] was -2.27 (inactive); in [3], 5.52 (inactive); in assay [4], 1.31 (inactive); in [5], 0.331 (inactive); in assay [6], 1.2 (inactive); in assay [7], -0.992. Also, the z-score is -0.767 (inactive) in [8]; -5.58 (inactive) in assay [9]; -4.22 in [10]; -0.396 in assay [11]; -0.792 in assay [12]; -1.16 in [13]. The z-score was -1.57 in assay [14]; -0.941 in [15]; -1.96 in assay [16]; -0.298 (inactive) in assay [17]; -0.977 in [18]; -0.218 in [19]. Also, in [20], the z-score was -2.08 (inactive). The composite z-score in [2] was -0.0984.
For `CC(C)NC(=O)[C@@]1(c2ccc([N+](=O)[O-])cc2)CC(=O)N(C2CCCCC2)[C@@H]1c1ccc(CO)cc1`, the z-score is 1.1 (inactive) in assay [1]; 0.66 (inactive) in assay [3]; 0.168 (inactive) in assay [4]; 0.18 (inactive) in assay [5]; -0.0376 (inactive) in assay [6]; -0.391 in assay [7]. Moreover, the z-score was 0.0357 (inactive) in assay [8]; 0.164 (inactive) in assay [9]; -0.229 in assay [10]; -0.68 in assay [11]; -0.773 in [12]; -0.297 in assay [13]. The z-score in assay [14] was -0.0629; in assay [15] it was -0.402; in assay [16], 1.46; in assay [17], 1.4 (inactive); in assay [18], 0.172; in [19], -0.123. Further, the z-score in [20] was 1.38 (inactive). The compound also returned a composite z-score in assay [2] of -0.154.
`COCCCNC(=O)[C@@]1(CCC(=O)OC(C)(C)C)N=C(c2ccc(OCCCO)cc2)O[C@H]1c1ccccc1N=[N+]=[N-]`: the z-score in [1] was 1.15 (inactive); in assay [3] it was 30.4 (active); in [4] it was 29.3 (active); in assay [5] it was 2.54 (inactive); in [6], 2.43 (inactive); in [7], -0.226. Besides, the z-score is -1.35 (inactive) in [8]; 0.197 (inactive) in assay [9]; -2.03 in assay [10]; 0.618 in assay [11]; 0.251 in [12]; 0.977 in assay [13]. Moreover, the z-score in [14] was -1.21; in [15] it was -1.16; in assay [16], 1.74; in assay [17] it was 3.98 (inactive); in assay [18], -1.15; in assay [19], -0.386. Moreover, the z-score in assay [20] is 1.38 (inactive). In addition, the composite z-score in [2] is 0.286.
Consider `C=CC[C@@]1(C(=O)NCCCOC)N=C(c2ccc(OCCCO)cc2)O[C@@H]1c1ccccc1`, for which the z-score in assay [1] was 1.3 (inactive); in assay [3], 21.7 (active); in assay [4], 7.55 (inactive); in assay [5], 1.32 (inactive); in assay [6], 0.406 (inactive); in assay [7], 1.54. Besides, the z-score in [8] was -0.393 (inactive); in assay [9], 0.523 (inactive); in assay [10], 0.754; in assay [11] it was 0.689; in assay [12], 0.457; in assay [13], 0.83. Besides, the z-score in assay [14] was 0.611; in assay [15] it was 0.751; in assay [16], -0.166; in [17], 1.21 (inactive); in assay [18], -0.323; in [19], 0.193. The z-score in assay [20] was -0.706 (inactive). This compound also had a composite z-score in assay [2] of 0.611.
As for `COc1ccc(CCNC(=O)[C@@H]2c3ccccc3C(=O)N(C3CCCCC3)[C@H]2c2ccc(CO)cc2)cc1`, the z-score was -0.71 (inactive) in assay [1]; 2.58 (inactive) in assay [3]; 0.163 (inactive) in assay [4]; 1.71 (inactive) in assay [5]; 0.0567 (inactive) in [6]; 0.491 in assay [7]. Further, the z-score in [8] was -0.415 (inactive); in [9] it was -0.546 (inactive); in [10] it was -2.31; in assay [11], 1.19; in [12] it was 1.1; in assay [13] it was 0.383. For the same compound, the z-score was 0.05 in assay [14]; -0.746 in [15]; 1.83 in assay [16]; -0.053 (inactive) in [17]; -0.726 in assay [18]; 0.337 in assay [19]. The z-score in assay [20] is 0.332 (inactive). This compound yielded a composite z-score in assay [2] of -0.0149.
On to `CCCC[C@@H]1C[C@H]1[C@@H](NC(=O)c1cccs1)c1ccccc1C(F)(F)F`, for which the z-score in [1] is -1.04 (inactive); in assay [3] it was 1.89 (inactive); in assay [4], 1.12 (inactive); in assay [5], -0.37 (inactive); in assay [6], 0.544 (inactive); in assay [7] it was -0.423. Moreover, the z-score in [8] is -1.39 (inactive); in assay [9], -3.14 (inactive); in [10], -0.173; in assay [11], 0.11; in assay [12], -0.556; in assay [13] it was -0.305. Besides, the z-score is -0.6 in [14]; -1.72 in [15]; -2.45 in [16]; -1.22 (inactive) in assay [17]; -0.307 in assay [18]; -1.24 in assay [19]. Further, the z-score in assay [20] was -0.462 (inactive). The composite z-score in assay [2] is 0.294.
